Data: PubChem BioAssay (NCATS)
Where “and” joins values, the source holds several entries; their conditions need not be identical. Equal values may be shown once. Results filed as inconclusive are left out. Unmarked numbers belong to inactive results. Calls of active or inactive are those of the source. The call rests on the fitted dose curve; in most records, active means well fitted curve in the direction sought with a large enough effect; inconclusive means small, poorly fitted or top-dose-only effect, or another doubt; inactive means no such curve, though single readings can be large; an effect the other way counts as inactive or inconclusive.

Assay: Viability qHTS for spleen associated tyrosine kinase inhibitor (SYKi) drug resistant MV4-11 cells (AID 1963824); further: nearly all actives have a fitted effect of over 35% in size
Conditions: SYKi-resistant MV4-11 viability, CellTiter-Glo, 72 h; series mostly up to 45 µM; viability, % of control: at the top concentration
Summary of the method: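 CellTiter-Glo luminescence, read 10 min after reagent addition, reports viability after a 72 hr compound exposure. Cells are an MV4-11 line made resistant to SYK inhibition, seeded at 500 per well onto compound-containing plates.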
Potency means the concentration at half of the fitted maximal effect.

| SMILES | viability, % of control | Potency |
| --- | --- | --- |
| CCN(CC)CCc1nc(-c2ccccc2)no1 | 87.1% | – |
| C=C1C[C@H]2C=Nc3cc(OCCCOc4cc5c(cc4OC)C(=O)N4CC(=C)C[C@H]4C=N5)c(OC)cc3C(=O)N2C1 | 4.35% | – |
| C(=C\c1ccccc1)/CN1CCN(C(c2ccccc2)c2ccccc2)CC1 | 87.5% | – |
| CNC(=O)c1cccc2cc(Oc3ccnc4cc(OCC5(N)CC5)c(OC)cc34)ccc12 | – | 14.8 µM (active) and 20.6 µM (active) |
| O=C(/C=C/c1ccc(Cl)cc1)N1CCC2(CC1)CN(Cc1ccc(Cl)c(Cl)c1)C(=O)O2 | – | 11.8 µM (active) |
| CCN1CCC[C@H]1CNC(=O)c1cc(S(N)(=O)=O)ccc1OC | – | inactive |
| NC(=S)N/N=C/c1cccnc1 | 89.1% | – |

Assay: Cellular viability qHTS for adrenocortical cancer (ACC) cell line SW-13 (AID 1963989); further: nearly all actives have a fitted effect of over 65% in size;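 on activity (max response): cells grown in serum-free medium with ITS supplement; on the % scale 0 is the no-effect control and ±100 the full control effect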
Conditions: SW-13 ACC cells viability, CellTiter-Glo, 48 h; activity (max response): stronger effect = lower value
Summary of the method: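 Viability was read as CellTiter-Glo luminescence after 48 h compound treatment (up to 46 uM final) of SW-13 cells grown serum-free; titration curves were fit with a four-parameter logistic model to give IC50 and efficacy.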

| SMILES | activity (max response) | Potency |
| --- | --- | --- |
| CCN1CCN(c2cc(-c3ccc(F)cc3)c3c(n2)CCCCCC3)CC1 | -1.29% | – |
| NC[C@@](O)(c1ccc(Cl)cc1)c1ccc(-c2cn[nH]c2)cc1 | – | 12.6 µM (active) |
| O=c1c(-c2ccc(O)cc2)coc2c([C@@H]3O[C@H](CO)[C@@H](O)[C@H](O)[C@H]3O)c(O)ccc12 | 3.16% | – |
| CC(C)(O)CC[C@@H](O)[C@](C)(O)[C@H]1CC[C@@]2(O)C3=CC(=O)[C@@H]4C[C@@H](O)[C@@H](O)C[C@]4(C)[C@H]3CC[C@]12C | 9.11% | – |
| Cc1cccc(C)c1NC(=O)c1ccccc1C(=O)O | 8.06% | – |
| COc1ccccc1C(=O)Nc1cc2c(cc1N1CCCCC1)n(C)c(=O)n2C | -17.1% | – |
| CN1CCN(c2ccc3nc(-c4cc(C(C)(C)C)c(OCCCC(=O)NCCCN=[N+]=[N-])c(C(C)(C)C)c4)[nH]c3c2)CC1 | – | 3.98 µM (active) |
| CC(=O)NC(CS)C(=O)O (configuration not stated) | -2.17% | – |
| C[C@]12CCC(=O)C=C1CC[C@@H]1[C@@H]2C(=O)C[C@@]2(C)[C@H]1CC[C@]2(O)C(=O)CO | 7.27% | – |
| CN1C(C)(C)CCCC1(C)C | -4.6% | – |
| N#Cc1ccc(COC[C@H]2O[C@@H](n3c(NCc4ccc(Cl)c(Cl)c4)nc4c(N)ncnc43)[C@H](O)[C@@H]2O)cc1 | – | 25.1 µM (active) |
| CC(=O)Nc1ccc(OC(=O)c2ccccc2OC(C)=O)cc1 | 8.82% | – |
| O=C(O)CCC(=O)Nc1ccc(S(=O)(=O)Nc2nccs2)cc1 | -7.1% | – |
| COc1ccccc1OCC(O)CO (configuration not stated) | 13.4% | – |
| O=C(CCc1ccc(O)cc1)c1c(O)cc(O)cc1O[C@@H]1O[C@H](CO)[C@@H](O)[C@H](O)[C@H]1O | 0.618% | – |
| CN(C)c1cc(NC(=O)CNC(C)(C)C)c(O)c2c1C[C@H]1C[C@H]3[C@H](N(C)C)C(=O)C(C(N)=O)=C(O)[C@]3(O)C(=O)C1=C2O | -8.31% | – |
| CC(C)N(CCCNC(=O)Nc1ccc(C(C)(C)C)cc1)C[C@H]1O[C@@H](n2cc(Br)c3c(N)ncnc32)[C@H](O)[C@@H]1O | – | 28.2 µM (active) |
| c1ccc(CN(CC2=NCCN2)c2ccccc2)cc1 | 0.264% | – |
| CC1(C)OC2=C(C(=O)c3ccccc3C2=O)[C@H](NCc2ccccc2)[C@@H]1O | – | 3.98 µM (active) |
| NCC1CCN(c2nccc(-c3ccc4ccccc4c3)n2)CC1 | – | 22.4 µM (active) |

| SMILES | activity (max response) | Potency |
| --- | --- | --- |
| Brc1c(NC2=NCCN2)ccc2nccnc12 | -5.06% | – |
| Cc1oc(=O)oc1COC(=O)[C@@H]1N2C(=O)[C@@H](NC(=O)[C@H](N)c3ccccc3)[C@H]2SC1(C)C | 7.35% | – |
| CCc1cc(C(N)=O)ccc1-n1nc(C(C)C)c2c(-n3cnc(-c4cnn(C)c4)c3)ccnc21 | – | 2.82 µM (active) |
| Cc1ccc2cc(-c3c(C)ccc(C(=O)c4c(-c5ccccc5)n(C)n(-c5ccccc5)c4=O)c3N)ccc2n1 | -12.9% | – |
| CCN(CC)CC(=O)OCC(=O)[C@@]1(O)CC[C@H]2[C@@H]3CCC4=CC(=O)CC[C@]4(C)[C@H]3[C@@H](O)C[C@@]21C | 11.9% | – |
| COc1cc([C@@H]2c3cc4c(cc3[C@@H](O[C@@H]3O[C@@H]5CO[C@@H](c6cccs6)O[C@H]5[C@H](O)[C@H]3O)[C@H]3COC(=O)[C@H]23)OCO4)cc(OC)c1O | – | 2.51 µM (active) |
| O=C1Nc2nc(-c3c(O)cccc3OCC3CC3)cc([C@@H]3CCCNC3)c2CO1 | – | 22.4 µM (active) |
| COc1ccc(-c2cc(C(O)C3CCCCN3)c3ccccc3n2)cc1 (configuration not stated) | – | 28.2 µM (active) |
| Cc1[nH]c2ccc(F)cc2c1-c1nc2c3cccnc3c3ncccc3c2[nH]1 | – | 2.24 µM (active) |
| COCCOc1cnc2ccn([C@H](C)c3nnc4c(F)cc(-c5cnn(C)c5)cn34)c(=O)c2c1 | -16.1% | – |
| CCCCNc1ncc2c(-c3ccc(F)cc3)nn(CC3CCC(N)CC3)c2n1 (configuration not stated) | – | 11.3 µM (active) |
| CNCc1ccc(-c2cc(-c3nc(-c4ccc(S(=O)(=O)C(C)C)cc4)cnc3N)on2)cc1 | – | 3.98 µM (active) |
| CCCCOC(=O)CC(CC(=O)OCCCC)(OC(C)=O)C(=O)OCCCC | 12.7% | – |
| CCN(CC)CCc1nc(-c2ccccc2)no1 | -1.01% | – |
| C=C1C[C@H]2C=Nc3cc(OCCCOc4cc5c(cc4OC)C(=O)N4CC(=C)C[C@H]4C=N5)c(OC)cc3C(=O)N2C1 | – | 0.01 µM (active) |
| C(=C\c1ccccc1)/CN1CCN(C(c2ccccc2)c2ccccc2)CC1 | -1.91% | – |
| CNC(=O)c1cccc2cc(Oc3ccnc4cc(OCC5(N)CC5)c(OC)cc34)ccc12 | – | 28.2 µM (active) |
| O=C(/C=C/c1ccc(Cl)cc1)N1CCC2(CC1)CN(Cc1ccc(Cl)c(Cl)c1)C(=O)O2 | -3.3% | – |
| CCN1CCC[C@H]1CNC(=O)c1cc(S(N)(=O)=O)ccc1OC | 6.63% | – |
| NC(=S)N/N=C/c1cccnc1 | -1.7% | – |
